This note sets out measurements from PubChem BioAssay (Tox21).

A short description of experiment [1]: Nuclear factor erythroid 2-related factor 2/antioxidant responsive element (Nrf2/ARE) small molecule agonists: qHTS cell viability counter screen in human keratinocytes (AID 1919968; active = well fitted curve in the direction sought with a large enough effect in the repeat runs; an effect the other way counts as inactive or inconclusive; also: nearly all actives have a fitted effect of over 55% in size; also: potency is read from the fitted curve at half-maximal effect). Put shortly:
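After a 5 h attachment period, ARE-reporter keratinocytes were dosed with compounds in DMSO and then cultured 23 h at 37 C. Cell viability came from CellTiter-Fluor signal read after a further 1 h.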
In general terms: In qHTS, concentration-response curves come from the screen itself.

The nature of experiment [2]: Nuclear factor erythroid 2-related factor 2/antioxidant responsive element (Nrf2/ARE) small molecule agonists: luciferase reporter gene qHTS assay in human keratinocytes (AID 1919969; also: nearly all actives have a fitted effect of over 35% in size; also: potency is read from the fitted curve at half-maximal effect). (A reporter such as luciferase makes a cellular process visible.)
Experiment [3] deals with Gonadotropin-releasing hormone receptor (Homo sapiens) (UniProt P30968). Briefly: Human gonadotropin-releasing hormone receptor (GnRHR) small molecule agonists, calcium flux assay in GnRHR-HEK293 cells (AID 1920063). Also: nearly all actives have a fitted effect of over 35% in size. Also: potency is read from the fitted curve at half-maximal effect. Put shortly:
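We seeded human GnRHR-expressing HEK293 cells for 18 hours, loaded them with calcium dye for an hour at 37 C, added test compounds, and recorded fluorescence intensity kinetically for three minutes.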
A general note: Calcium flux is commonly read through the fluorescence of an indicator in the cells.

Experiment [4] deals with KiSS-1 receptor (Homo sapiens) (UniProt Q969F8). Put plainly: Human kisspeptin (KISS1R) small molecule agonists, calcium flux assay in KISS1R-HEK293 cells (AID 1920064; active = well fitted curve in the direction sought with a large enough effect in the repeat runs; an effect the other way counts as inactive or inconclusive; also: potency is read from the fitted curve at half-maximal effect). Put shortly: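 Kinetic calcium assay, 1 s sampling over 3 min at Ex/Em 480/540, in HEK293 cells engineered with human KISS1R; compounds delivered in DMSO after 1 h dye loading.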
Chain of KiSS-1 receptor (Homo sapiens) (Q969F8 whole entry, looked up): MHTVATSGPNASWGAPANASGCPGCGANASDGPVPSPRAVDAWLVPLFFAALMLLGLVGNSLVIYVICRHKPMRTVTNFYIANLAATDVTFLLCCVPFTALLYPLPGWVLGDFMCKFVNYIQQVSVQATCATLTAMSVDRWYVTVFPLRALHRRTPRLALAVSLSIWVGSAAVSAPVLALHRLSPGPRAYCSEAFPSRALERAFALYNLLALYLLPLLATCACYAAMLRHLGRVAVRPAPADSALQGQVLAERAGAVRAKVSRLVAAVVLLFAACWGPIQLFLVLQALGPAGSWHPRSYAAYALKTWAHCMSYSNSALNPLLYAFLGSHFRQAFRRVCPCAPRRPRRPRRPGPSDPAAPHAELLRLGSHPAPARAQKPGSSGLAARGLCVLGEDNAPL
Experiment [5] in a line: G protein-coupled receptor (GPCR) small molecule agonists, calcium flux assay: HEK293 wild type cell line counter screen (AID 1920065). Also: potency is read from the fitted curve at half-maximal effect. In short, it runs like this: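 Calcium-sensitive dye, loaded 1 h at 37 C into cells cultured 18 h, reports compound-evoked calcium release as fluorescence (Ex/Em 480/540), measured over 3 min. Agonist mode; 15-point titrations, triplicate.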

Experiment [6] can be described thus: p53 small molecule agonists, cell-based qHTS assay with human liver microsomes (AID 1963577).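 Also: p53 response element beta-lactamase reporter cells with liver microsomes plus NADPH.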 Put shortly:
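Steps: plate p53RE-bla cells, incubate 5 h at 37 C; add compound in DMSO; add microsomes (0.5 mg/mL final) and NADPH (0.5 mg/mL final); incubate 16 h at 37 C; add LiveBLAzer, 2 h RT; read fluorescence.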

Experiment [7] is described as follows: p53 small molecule agonists, cell-based qHTS assay with rat liver microsomes (AID 1963578). In short, it runs like this: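 Metabolic activation is supplied by rat liver microsomes with NADPH (each 0.5 mg/mL final). p53RE-bla cells incubate with compound 16 h at 37 C; reporter activity is measured by LiveBLAzer fluorescence.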
The nature of experiment [8]: p53 small molecule agonists, cell-based qHTS assay with human liver microsomes: qHTS cell viability counter screen (AID 1963579). Also: nearly all actives have a fitted effect of over 45% in size. Also: potency is read from the fitted curve at half-maximal effect. In short, it runs like this: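 After the 460/530 nm beta-lactamase read, CellTiter-Glo was added to the same wells and luminescence measured after 30 min at room temperature, giving viability of p53RE-bla cells treated 16 h with compounds plus microsomes and NADPH.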

A short description of experiment [9]: p53 small molecule agonists, cell-based qHTS assay with rat liver microsomes: qHTS cell viability counter screen (AID 1963580). Also: nearly all actives have a fitted effect of over 45% in size. Also: potency is read from the fitted curve at half-maximal effect. Put shortly:
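HCT-116 p53RE-bla, 4,000 cells/well, 5 h pre-incubation; cpd + rat liver microsomes 0.5 mg/mL + NADPH 0.5 mg/mL (final); 16 h, 37 C; CellTiter-Glo, 30 min RT; luminescence.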

Experiment [10] is described as follows: p53 small molecule agonists, cell-based qHTS assay (AID 1963582; active = well fitted activation curve with a large enough effect in the signal ratio in the repeat runs, not every such curve was filed as active; the % refers to the signal ratio). Put shortly:
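In this cell-based concentration-response screen, a p53 response element drives beta-lactamase; cells received DMSO-borne compounds after 5 h culture and were incubated a further 16 h before FRET substrate development.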

Experiment [11] addresses 5-hydroxytryptamine receptor 2A (Homo sapiens) (UniProt P28223). Put plainly: 5-hydroxytryptamine receptor 2A (HTR2A) small molecule antagonists, cell-based qHTS assay (AID 1963586). Also: nearly all actives have a fitted effect of over 45% in size. In short, it runs like this:
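Antagonist-mode intracellular calcium assay: DOI (4 nM) added after 5 min compound pre-incubation at room temperature to dye-loaded HTR2A-CHO cells. Fluorescence followed for 3 min, sampled every second.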

Experiment [12] shares this target. Put plainly: 5-hydroxytryptamine receptor 2A (HTR2A) small molecule agonists, cell-based qHTS assay (AID 1963587). Also: nearly all actives have a fitted effect of over 30% in size. Also: potency is read from the fitted curve at half-maximal effect. In short, it runs like this:
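Kinetic calcium-flux fluorescence (2 min, 1 sec intervals) after compound addition in agonist mode. HTR2A-CHO cells were cultured 18 h, then dye-loaded 1 h at 37 C.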

Experiment [13] addresses Muscarinic acetylcholine receptor M1 (Homo sapiens) (UniProt P11229). Briefly: Cholinergic receptor muscarinic 1 (CHRM1) small molecule antagonists, cell-based qHTS assay (AID 1963588). Also: nearly all actives have a fitted effect of over 40% in size. Put shortly: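 CHRM1-CHO calcium-flux assay, antagonist mode. Cells were seeded 18 h, dye-loaded 1 h at 37 C and given compound for 5 min at RT, then acetylcholine was added at 50nM. FDSS fluorescence was read 3 min; 15 concentrations, three runs.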

Experiment [14] has the same target. Briefly: Cholinergic receptor muscarinic 1 (CHRM1) small molecule agonists, cell-based qHTS assay (AID 1963589). Also: nearly all actives have a fitted effect of over 35% in size. In short, it runs like this: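 Measures agonist-induced intracellular calcium rise. Stable human CHRM1 CHO line, 1 h dye load at 37 C, compounds from DMSO, kinetic fluorescence read.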
Experiment [15] can be described thus: cAMP Responsive Elements (CRE) small molecule agonists, cell-based qHTS assay (AID 1963590). Put shortly:
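A CRE-responsive beta-lactamase reporter in HEK 293T cells was used. Treatment ran 3 h at 37 C; detection used LiveBLAzer B/G FRET substrate for 2 h at room temperature.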

For experiment [16], the target named is Beta-2 adrenergic receptor (Homo sapiens) (UniProt P07550). Briefly: Adrenergic beta2 receptor (ADRB2) small molecule antagonists, cell-based qHTS assay (AID 1963592). Also: nearly all actives have a fitted effect of over 50% in size. Also: potency is read from the fitted curve at half-maximal effect. Put shortly:
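Cells (CHO, stable ADRB2 overexpression) incubated 18-20hr at 37C; compounds added from DMSO; agonist mix (1nM isoproterenol, 100uM IBMX, 25uM Ro-20-1724) added; 0.5hr RT; d2-cAMP and anti-cAMP-cryptate added; 1hr RT; 665/615 nm read.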

The target in experiment [17] is D(2) dopamine receptor (Homo sapiens) (UniProt P14416). Put plainly: Dopamine D2 receptor (DRD2) small molecule agonists, cell-based qHTS assay (AID 1963594). Also: nearly all actives have a fitted effect of over 35% in size. Also: potency is read from the fitted curve at half-maximal effect. In short, it runs like this: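 cAMP accumulation in DRD2-HEK293 cells measured by HTRF after 1 h detection; compounds added 10 min before NKH477 (200nM […]) forskolin-analogue stimulation, 30 min at room temperature, with Ro20-1724 present at 0.1 mM final.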
Chain of D(2) dopamine receptor (Homo sapiens) (P14416 whole entry, looked up): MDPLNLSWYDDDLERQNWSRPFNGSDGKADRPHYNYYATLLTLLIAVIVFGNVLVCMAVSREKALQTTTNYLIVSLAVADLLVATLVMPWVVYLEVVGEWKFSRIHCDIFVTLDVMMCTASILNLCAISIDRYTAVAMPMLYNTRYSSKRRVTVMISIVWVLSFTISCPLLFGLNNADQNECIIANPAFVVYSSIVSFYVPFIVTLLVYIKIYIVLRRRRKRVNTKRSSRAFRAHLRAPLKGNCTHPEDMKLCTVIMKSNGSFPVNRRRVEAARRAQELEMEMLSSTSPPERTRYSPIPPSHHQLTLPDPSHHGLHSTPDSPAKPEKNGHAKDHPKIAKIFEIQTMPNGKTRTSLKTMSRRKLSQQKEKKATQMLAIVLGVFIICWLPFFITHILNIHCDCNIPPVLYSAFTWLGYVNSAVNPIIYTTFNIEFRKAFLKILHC

Experiment [18] shares this target. Briefly: Dopamine D2 receptor (DRD2) small molecule antagonists, cell-based qHTS assay (AID 1963595; active = well fitted inhibition curve with a large enough effect in the signal ratio in the repeat runs, with a control signal flat; the % refers to the signal ratio; also: potency is read from the fitted curve at half-maximal effect). In short, it runs like this: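 Readout: HTRF cAMP, cAMP-d2 competing with cellular cAMP for anti-cAMP cryptate, read after 1 h. Cells: DRD2-HEK293. Conditions: 0.1 mM Ro20-1724, 12 nM quinpirole, 200 nM NKH477, 30 min RT.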
The nature of experiment [19]: cAMP Responsive Elements (CRE) small molecule antagonists, cell-based qHTS assay (AID 1963591; active = well fitted inhibition curve with a large enough effect in the signal ratio in the repeat runs, not every such curve was filed as active; the % refers to the signal ratio). In short, it runs like this: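 HEK293T cells carrying a CRE-driven beta-lactamase reporter receive compound and NKH477 (0.25 uM final) for 3 h. Fluorescence from LiveBLAzer B/G FRET substrate is read after 2 h at room temperature.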
Experiment [20] is described as follows: p53 small molecule agonists, cell-based qHTS assay: qHTS cell viability counter screen (AID 1963581). Also: nearly all actives have a fitted effect of over 45% in size. Also: potency is read from the fitted curve at half-maximal effect. In short, it runs like this:
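Following 5 h attachment, HCT-116 p53RE-bla cells took up compound for 16 h at 37 C; the reporter was read with B/G FRET substrate (2 h RT), and viability then via CellTiter-Glo ATP luminescence.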

A number with no mark means an inactive call. Records with an inconclusive call do not appear. Calls of active or inactive are those of the source. Unless noted, calls follow the shape of the full dose curve.

Chain of Muscarinic acetylcholine receptor M1 (Homo sapiens) (P11229 whole entry, looked up): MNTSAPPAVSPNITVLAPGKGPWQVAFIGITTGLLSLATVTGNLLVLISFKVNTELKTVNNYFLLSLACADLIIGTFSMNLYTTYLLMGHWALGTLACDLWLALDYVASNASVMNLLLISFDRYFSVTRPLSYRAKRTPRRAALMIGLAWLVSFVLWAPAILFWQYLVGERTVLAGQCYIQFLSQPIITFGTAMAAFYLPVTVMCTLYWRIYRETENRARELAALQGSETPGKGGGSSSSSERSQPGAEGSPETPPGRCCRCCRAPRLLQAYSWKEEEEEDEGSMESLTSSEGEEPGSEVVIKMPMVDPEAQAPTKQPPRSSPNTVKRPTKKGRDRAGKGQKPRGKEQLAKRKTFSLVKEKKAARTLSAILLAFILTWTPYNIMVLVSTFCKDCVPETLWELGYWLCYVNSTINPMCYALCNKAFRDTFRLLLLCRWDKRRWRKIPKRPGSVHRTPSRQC
Chain of Beta-2 adrenergic receptor (Homo sapiens) (P07550 whole entry, looked up): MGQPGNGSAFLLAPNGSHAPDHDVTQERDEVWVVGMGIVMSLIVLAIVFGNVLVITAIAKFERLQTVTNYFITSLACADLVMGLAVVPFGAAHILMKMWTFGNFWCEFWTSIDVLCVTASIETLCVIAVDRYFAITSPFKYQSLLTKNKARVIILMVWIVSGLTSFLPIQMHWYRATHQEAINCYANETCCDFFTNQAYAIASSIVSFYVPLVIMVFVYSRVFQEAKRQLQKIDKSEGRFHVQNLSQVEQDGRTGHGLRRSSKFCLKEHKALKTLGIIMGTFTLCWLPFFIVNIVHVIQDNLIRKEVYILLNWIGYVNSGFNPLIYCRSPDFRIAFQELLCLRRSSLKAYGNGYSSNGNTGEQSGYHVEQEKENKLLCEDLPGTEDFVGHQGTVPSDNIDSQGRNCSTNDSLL
Chain of 5-hydroxytryptamine receptor 2A (Homo sapiens) (P28223 whole entry, looked up): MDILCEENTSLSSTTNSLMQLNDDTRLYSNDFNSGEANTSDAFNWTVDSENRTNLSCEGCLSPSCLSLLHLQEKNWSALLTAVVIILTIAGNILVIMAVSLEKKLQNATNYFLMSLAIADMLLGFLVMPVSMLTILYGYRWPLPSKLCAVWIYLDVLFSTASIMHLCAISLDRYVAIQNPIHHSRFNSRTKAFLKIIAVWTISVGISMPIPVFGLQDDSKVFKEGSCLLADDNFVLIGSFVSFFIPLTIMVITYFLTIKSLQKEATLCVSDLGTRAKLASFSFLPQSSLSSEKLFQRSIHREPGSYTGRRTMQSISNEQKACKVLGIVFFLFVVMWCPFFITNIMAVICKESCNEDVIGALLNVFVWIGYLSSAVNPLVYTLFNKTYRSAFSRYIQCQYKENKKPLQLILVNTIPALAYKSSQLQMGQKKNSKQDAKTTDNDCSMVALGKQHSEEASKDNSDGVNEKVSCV
Chain of Gonadotropin-releasing hormone receptor (Homo sapiens) (P30968 whole entry, looked up): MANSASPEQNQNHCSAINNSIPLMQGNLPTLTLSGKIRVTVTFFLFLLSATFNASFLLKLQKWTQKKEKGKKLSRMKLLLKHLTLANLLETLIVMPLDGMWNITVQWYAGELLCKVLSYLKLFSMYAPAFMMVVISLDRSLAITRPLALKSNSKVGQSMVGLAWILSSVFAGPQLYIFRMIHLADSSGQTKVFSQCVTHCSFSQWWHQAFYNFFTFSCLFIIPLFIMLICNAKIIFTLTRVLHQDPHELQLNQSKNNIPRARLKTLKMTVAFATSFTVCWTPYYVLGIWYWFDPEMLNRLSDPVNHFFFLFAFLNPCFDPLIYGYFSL

`CCOC(=O)NC(C)(C)Cc1ccc(Cl)cc1`: the Potency entry in experiment [1], in experiment [2], in experiment [3], in [4], in experiment [5] and in experiment [6] was “inactive” throughout. Also, the Potency result in experiment [7], in [8], in experiment [9], in [10], in experiment [11] and in experiment [12] was “inactive” throughout. In addition, the Potency entry in experiment [13], in experiment [14], in [15], in experiment [16], in [17] and in experiment [18] was “inactive” each time.

On to `CN(C)c1ccc(N=Nc2ccccc2)cc1`, for which the Potency entry in experiment [1], in experiment [3], in [4], in experiment [5], in experiment [6] and in experiment [7] was “inactive” throughout. Moreover, the Potency entry in [8], in experiment [9], in experiment [10], in [11], in experiment [12] and in [13] was “inactive” throughout. Further, the Potency result in [14], in experiment [19], in experiment [16], in experiment [17] and in experiment [18] was “inactive” each time. Also, the Potency in [2] was 3.07 µM (active).

For `C[C@@H]1CC[C@@]2(OC1)O[C@H]1[C@@H](O)[C@H]3[C@@H]4CC[C@H]5C[C@@H](O[C@@H]6O[C@H](CO)[C@H](O[C@@H]7O[C@H](CO)[C@@H](O)[C@H](O[C@@H]8OC[C@@H](O)[C@H](O)[C@H]8O)[C@H]7O[C@@H]7O[C@H](CO)[C@@H](O)[C@H](O[C@@H]8O[C@H](CO)[C@@H](O)[C@H](O)[C@H]8O)[C@H]7O)[C@H](O)[C@H]6O)[C@H](O)C[C@]5(C)[C@H]4CC[C@]3(C)[C@H]1[C@@H]2C`, the Potency in experiment [1] was 8.17 µM (active); in [3] it was 0.735 µM (active); in experiment [4], 23.2 µM (active); in [5] it was 41.3 µM (active); in experiment [8], 13.7 µM (active); in experiment [9], 13.7 µM (active). For the same molecule, the Potency was 13.7 µM (active) in [20], 64.9 µM (active) in experiment [16], 51.5 µM (active) in experiment [17] and 2.3 µM (active) in [18]. In addition, the Potency entry in [2], in [6], in [7] and in experiment [19] was “inactive” throughout.

As for `COc1ccc(OC)c(C=O)c1`, the Potency result in [1], in experiment [2], in experiment [3], in [4], in experiment [5] and in experiment [6] was “inactive” throughout. Further, the Potency entry in [7], in [8], in experiment [9], in [11], in experiment [12] and in experiment [13] was “inactive” throughout. Besides, the Potency result in experiment [14], in experiment [15], in experiment [19], in [16], in experiment [17] and in experiment [18] was “inactive” throughout.

As to `N[C@@H]1C[C@H]1c1ccccc1`, the Potency entry in experiment [1], in experiment [2], in experiment [3], in experiment [4], in experiment [5] and in [6] was “inactive” each time. Also, the Potency result in experiment [7], in [8], in [9], in [10], in experiment [11] and in experiment [13] was “inactive” throughout. Also, the Potency entry in experiment [14], in experiment [15], in experiment [16] and in experiment [18] was “inactive” each time. Moreover, the Potency in [12] is 8.49 µM (active).

`CCS(=O)(=O)C(C)(C)S(=O)(=O)CC`: the Potency entry in experiment [1], in experiment [2], in experiment [3], in experiment [4], in experiment [5] and in experiment [6] was “inactive” in each case. The Potency result in experiment [7], in [8], in [9], in experiment [20], in experiment [11] and in experiment [12] was “inactive” each time. The Potency entry in [14], in experiment [15], in experiment [19], in experiment [16] and in [18] was “inactive” in each case.

Regarding `O=C1C(=O)c2cccc3cccc1c23`, the Potency result in experiment [1], in experiment [3], in [4], in experiment [5], in experiment [6] and in experiment [7] was “inactive” in each case. Also, the Potency result in experiment [8], in [9], in [11], in experiment [12], in experiment [13] and in experiment [14] was “inactive” each time. The Potency entry in experiment [19], in [16], in experiment [17] and in [18] was “inactive” each time. Besides, the Potency in [2] is 27.3 µM (active).
